Source: PubChem (National Center for Advancing Translational Sciences (NCATS))
FLuc modulator: qHTS profiling assay for firefly luciferase inhibitor/activator using purifed enzyme and Km concentrations of substrates (counterscreen for miR-21 project) | Luciferin 4-monooxygenase (Photinus pyralis), P08659 | Potency, µM (top dose mostly 57.5 µM), inactives show top-dose activity change, negative = inhibition, most hits filed as inhibitors | 360,000 tested, 6.9% active | purified FLuc, Km substrates, luminescence inhibition;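 further: plate controls were vehicle for no effect and reference inhibitor for full effect; nearly all actives have a fitted effect of over 55% in size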
Target sequence (P08659 whole entry, looked up): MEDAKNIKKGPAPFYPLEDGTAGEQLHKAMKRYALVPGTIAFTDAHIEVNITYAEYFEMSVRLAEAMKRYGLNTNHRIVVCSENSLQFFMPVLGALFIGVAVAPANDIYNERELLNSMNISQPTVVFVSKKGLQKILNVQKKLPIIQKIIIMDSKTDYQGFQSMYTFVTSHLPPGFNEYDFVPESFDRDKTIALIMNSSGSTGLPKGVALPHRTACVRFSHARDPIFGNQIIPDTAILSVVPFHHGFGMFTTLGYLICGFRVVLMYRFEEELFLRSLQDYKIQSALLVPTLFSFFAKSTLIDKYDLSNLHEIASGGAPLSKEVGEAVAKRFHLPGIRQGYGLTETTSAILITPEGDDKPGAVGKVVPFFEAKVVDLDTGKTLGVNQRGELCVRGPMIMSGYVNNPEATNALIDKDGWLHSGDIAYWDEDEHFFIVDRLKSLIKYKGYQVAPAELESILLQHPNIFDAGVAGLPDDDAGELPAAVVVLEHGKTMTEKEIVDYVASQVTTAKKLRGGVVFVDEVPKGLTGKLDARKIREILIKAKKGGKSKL
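Biochemical qHTS of compounds, final roughly 60 µM downward over six points, against 10 nM purified firefly luciferase using Km concentrations of substrates (10 uM D-luciferin, 10 uM ATP) in Tris acetate pH 7.5 buffer; luminescence output.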
Rab9 promoter act: qHTS Assay for Rab9 Promoter Activators; Huh7 Rab9 promoter-luciferase reporter, luminescence, 24 h; Potency, µM (highest dose often 9.22 µM), inactives show top-dose activation, negative = inhibition, actives largely listed as activators; 320,000 tested, 2.8% active; AID 485297, 2010; further: % of control where 0% means no effect; nearly all actives have a fitted effect of over 60% in size
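Using Huh7 cells stably transfected with Rab9 promoter–luciferase, compounds were incubated 24 h at 37 °C, 5% CO2; luciferase luminescence was read 10 min after reagent addition.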
NPC1 prom act: qHTS Assay for NPC1 Promoter Activators; Huh7 NPC1 promoter luciferase reporter, 24 h; 320,000 tested, 2.4% active; AID 485313, 2010; Potency, µM (highest dose often 9.22 µM), inactives show at the highest dose activation, actives largely listed as activators; further: % of control where 0% means no effect; nearly all actives have a fitted effect of over 60% in size
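Compounds in DMSO were transferred onto Huh7 NPC1-luciferase reporter cells pre-incubated 2 h; after 24 h at 37 °C, Amplite reagent was dispensed and luminescence recorded 10 min later.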
ELG1 repair inh: qHTS screen for small molecules that inhibit ELG1-dependent DNA repair in human embryonic kidney (HEK293T) cells expressing luciferase-tagged ELG1. 330,000 tested, 2.3% active. Potency, µM (titrated, usually from 46.1 µM), for inactives: at the top dose activity change, negative = inhibition, hits mostly inhibitors. HEK293T ELG1-luciferase reporter, luminescence, 16 h; DNA damage induced by 5-fluorouridine; further: on the % scale 0 is the no-effect control and ±100 the full control effect; nearly all actives have a fitted effect of over 55% in size
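HEK293T cells expressing luciferase-tagged ELG1 (2,000/well) received 5-Fluorouridine plus compound or DMSO for 16 hr at 37 °C. Luciferase was read by ONE-Glo luminescence after 30 min at room temperature.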
ELG1 genotoxic: qHTS screen for small molecules that induce genotoxicity in human embryonic kidney (HEK293T) cells expressing luciferase-tagged ELG1; 330,000 tested, 1.3% active; Potency, µM (series often up to 46 µM), without a hit: top-dose activity change, positive = activation, hits mostly activators; HEK293T ELG1-luciferase reporter, luminescence, 16 h; further: % of control where 0% means no effect; nearly all actives have a fitted effect of over 60% in size
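Reporter readout depends on ELG1 protein level, which increases with genetic stress. After 16 hr compound exposure at 37 °C, luciferase activity was quantified using ONE-Glo.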
SMN2 splice enh: qHTS Assay for Enhancers of SMN2 Splice Variant Expression; HEK293 SMN2-luciferase splicing reporter, luminescence, 30-36 h; 210,000 tested, 2.8% active; Potency, µM (series often up to 46.1 µM), for inactives: top-dose activity change, positive = activation, hits mostly activators; AID 1458, 2008; further: % of control where 0% means no effect; nearly all actives have a fitted effect of over 55% in size
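HEK293 cells carry an SMN2 minigene-luciferase reporter in which exon 7 inclusion puts luciferase in frame. Cells were seeded at 2000 cells/well, attached for 10-12 hours, then exposed to compounds for 30-36 hours at 37C before ONE-Glo luminescence.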
* marks the source's active call; other numbers are inactive results; ! = not active in a repeat; [ ] = dose if it differs, or a comment. Rows were chosen to be rich in hits. Some 9.3% of all compounds tested hit in one or more screens of this group. The call rests on the fitted dose curve; in most records, active means well fitted curve in the direction sought with a large enough effect; inconclusive means small, poorly fitted or top-dose-only effect, or another doubt; inactive means no such curve, though single readings can be large; an effect the other way counts as inactive or inconclusive. Potency means the concentration at half of the fitted maximal effect.

What do the screens show for `CCOc1ccc2[nH]c3c(N4CCc5ccccc5C4)ncnc3c2c1`?
FLuc modulator: inconclusive; Rab9 promoter act: -19.7%; NPC1 prom act: -26.8%; ELG1 repair inh: 18.3µM*; ELG1 genotoxic: -15.1%

What do the screens show for `CC(=O)c1ccc2noc(-c3ccc(C)cc3)c2c1`?
FLuc modulator: -25.1%; Rab9 promoter act: -1.7%; NPC1 prom act: 1.3%; ELG1 repair inh: -14.5%; ELG1 genotoxic: -5.4%; SMN2 splice enh: -27.7%

Results for CC(C)(C)c1nnc(NC(=O)c2cc(-c3ccccc3)nc3ccccc23)s1 ?
FLuc modulator: -14.8%; Rab9 promoter act: 1.9%; NPC1 prom act: 0.7%; ELG1 repair inh: -9.5%; ELG1 genotoxic: -3.5%; SMN2 splice enh: -20.4%

Results for COc1cc(NC(=O)c2ccccc2Cl)ccc1NC(=O)c1cccs1 ?
FLuc modulator: 13.5µM*; Rab9 promoter act: 2.82µM*; NPC1 prom act: inconclusive; ELG1 repair inh: inconclusive; ELG1 genotoxic: inconclusive; SMN2 splice enh: 22.4µM*

How did CCOC(=O)c1[nH]c(Cc2[nH]c(C(=O)OCC)c(C)c2CCC(=O)OC)c(CCC(=O)OC)c1C do in these assays?
FLuc modulator: -2.7%; Rab9 promoter act: -4.6%; NPC1 prom act: -2.2%; ELG1 repair inh: 18.4µM*; ELG1 genotoxic: -3.4%; SMN2 splice enh: -2.4%

How did COc1ccc(-c2noc(-c3ccoc3C)n2)cc1 do in these assays?
FLuc modulator: 2.39µM*; Rab9 promoter act: 1.58µM*; NPC1 prom act: 2.82µM*; ELG1 repair inh: inconclusive; ELG1 genotoxic: inconclusive

How did O=C(CSc1ccc(-c2ccco2)nn1)c1ccccc1 do in these assays?
FLuc modulator: 26.9µM*; Rab9 promoter act: inconclusive; NPC1 prom act: 15.8%; ELG1 repair inh: inconclusive; ELG1 genotoxic: 12.9%; SMN2 splice enh: 18.3%

What do the screens show for `C=CCOc1c(CNc2cccc(C(=O)O)c2)cccc1OCC`?
FLuc modulator: -14.1%; Rab9 promoter act: 3.5%; NPC1 prom act: 9.8%; ELG1 repair inh: 24.0%; ELG1 genotoxic: 6.8%; SMN2 splice enh: 0.7%

Results for Cc1c(C(=O)Nc2cccnc2)oc2ccc(Br)cc12 ?
FLuc modulator: 2.69µM*; Rab9 promoter act: 3.16µM*; NPC1 prom act: inconclusive; ELG1 repair inh: inconclusive; ELG1 genotoxic: 18.3µM*

What do the screens show for `C=CCNC(=S)Nc1nc2c(cc1C(=O)OCC)COC(C)(C)C2`?
FLuc modulator: -16.2%; Rab9 promoter act: 10.7%; NPC1 prom act: 3.4%; ELG1 repair inh: inconclusive; ELG1 genotoxic: 1.6%

How did COc1cccc(/C=N/NC(=O)CNC(=O)c2cccs2)c1O do in these assays?
FLuc modulator: 21.3µM*; Rab9 promoter act: -8.2%; NPC1 prom act: 1.2%; ELG1 repair inh: inconclusive; ELG1 genotoxic: 16.3%

What do the screens show for `O=C(/C=C/c1ccoc1)c1ccccc1O`?
FLuc modulator: 9.53µM*; Rab9 promoter act: -2.6%; NPC1 prom act: -2.8%; ELG1 repair inh: inconclusive; ELG1 genotoxic: inconclusive; SMN2 splice enh: -6.9%

Results for Cc1ccc(S(=O)(=O)Nc2ccc(N=Nc3ccc(O)cc3)cc2)cc1 ?
FLuc modulator: -11.2%; Rab9 promoter act: -3.7%; NPC1 prom act: 0.8%; ELG1 repair inh: inconclusive; ELG1 genotoxic: 4.0%; SMN2 splice enh: 16.4%

Results for COc1cc(C(=O)Nc2ccc3c(c2)OCO3)c([N+](=O)[O-])cc1OC ?
FLuc modulator: 7.1%; Rab9 promoter act: 2.8%; NPC1 prom act: -4.0%; ELG1 repair inh: -0.6%; ELG1 genotoxic: -5.5%

Results for O=C(/C=C/c1ccc(O)c(O)c1)OCCc1ccccc1 ?
Rab9 promoter act: -25.0%[46.1 µM]; NPC1 prom act: -8.3%[46.1 µM]; SMN2 splice enh: 15.8µM*

What do the screens show for `O=C(Nc1ccc2oc(-c3cccnc3)nc2c1)c1cccnc1`?
FLuc modulator: inconclusive; Rab9 promoter act: 17.0%; NPC1 prom act: 11.7%; ELG1 repair inh: 0.0%; ELG1 genotoxic: 2.7%; SMN2 splice enh: -10.4%
